Assay outcomes from PubChem.
Ba CapD inh: blocks the Bacillus anthracis CapD enzyme | purified CapD enzyme, fluorescence intensity read-out; hits give low values | z-score (no concentration beside the values) | 140,000 compounds, 0.23% hits; in the data active = z-score mostly below about -2.9, no sharp cut-off; inactive = mostly above about -1.9
AID504770: growth inhibitors of E. coli YBA685 in a screen for V. cholerae RctB (chromosome II replication) inhibitors. z-score (concentration not given with the values). AID 504770. 130,000 compounds, 0.27% hits. E. coli YBA685 rctB-dependent plasmid, OD600 growth, 3 h; hits give low values; in the data active = z-score below about -2, passing the limit was not always enough
* hit, by the source's call; · = no result given. Hits are enriched below; roughly 0.36% of the tested compounds scored in any of these assays.

SMILES | Ba CapD inh | AID504770
Cc1ccc(-c2cccc(=O)o2)cc1 | -3.96* | -1
Cc1cccc(C(=O)N(CCN2C(=O)c3ccccc3C2=O)c2cccc3ccccc23)c1 | 0.685 | 0
CCCCN1COc2c(cc(Cl)c3cccnc23)C1 | -0.17 | -5.8*
Cc1c(C(=O)Nc2ccc(Cl)cc2)sc(N)c1C(N)=O | · | 0.2
Cc1c(C)[n+]([O-])c2ccc3c(non3O)c12 | -3.23 | -2.2*
Cc1ccc2cc3cc(C(=O)NCCC4=CCCCC4)oc3nc2c1 | 2.1 | 0.15
Cc1c(C(=O)/C=C/N(C)C)nnn1-c1ccc(Cl)c(Cl)c1 | 0.09 | 0.25
Cc1cccc(/C=C2\Sc3ccc(C(=O)NCCC(C)C)cc3N(C)C2=O)c1 | -0.405 | -0.2
CCN1CSC(=S)N(Cc2ccccc2)C1 | 0.525 | -2.85*
COC(=O)C1=CN(CC2CCCO2)C=C(C(=O)OC)C1c1ccccc1 (configuration not stated) | 39.9 | 1.75
COc1cccc(-n2c(/C=C3\C(=O)N(C)c4ccc(Br)cc43)nc3ccccc3c2=O)c1 | -0.185 | ·
O=C(O)COc1ccccc1/C=C1/SC(=S)N(c2cccnc2)C1=O | -3.98* | -0.1
CN(C)C=NC(=O)c1sc2cc(C(F)(F)F)cnc2c1-c1ccccc1 | -0.8 | ·
N#Cc1cc(Cl)ccc1Nc1ncnc(N)n1 | 89.8 | -2.4*
CN(C)S(=O)(=O)c1cccc(CSc2nnc(-c3ccccc3Br)o2)c1 | · | -0.1
C1N2CN3CN1CN(C2)C3 | 0.64 | -0.3
CC1(C)CC(=O)C2=C(C1)Nc1[nH]n(-c3ccccc3)c(=O)c1C2c1ccco1 (configuration not stated) | -4.56* | 1.3
COc1cc(/C=N/N=C(N)N)ccc1OC(=O)c1ccc(C)cc1 | 0.27 | -9.55*
O=C1CSCC(=O)N1c1ccc(Cl)cc1 | -0.47 | -0.7
Cc1ccc(-c2nn(-c3ccccc3)c3[nH]c(=O)c(CNCCN4CCOCC4)cc23)cc1 | · | -0.15
COc1ccc(CCNC(=O)C(C(C)C)N2C(=O)c3ccccc3C2=O)cc1 (configuration not stated) | -4.84* | 0.45
CCCn1cc(S(=O)(=O)c2ccc(C)cc2)c(=O)c2cc(F)c(N3CCN(CC)CC3)cc21 | 110 | -0.4
CC1CN(c2nnc(-c3cccs3)c3ccccc23)CC(C)O1 (configuration not stated) | · | -2.55*
O=C(O)c1nn(Cc2coc(-c3cccs3)n2)c(=O)c2ccccc12 | · | -0.3
CC1(C)OC(=O)CC1C(=O)O (configuration not stated) | · | -0.6
SMILES | Ba CapD inh | AID504770
O=C(OCCN1CCOCC1)c1sc2ccccc2c1Cl | 0.51 | -0.7
O=C1CSC(c2cc3c(cc2[N+](=O)[O-])OCO3)N1c1cc(Cl)cc(Cl)c1 (configuration not stated) | 1.51 | ·
CCOC(=O)c1c(C)[n+]([O-])c2ccc3c(non3O)c12 | · | -0.05
COc1nc(Cl)nc(N2CCCCC2)n1 | 0.32 | -0.85
COC(=O)C(NC(=O)c1ccc(Cl)cc1)(Nc1sc2c(c1C#N)CCC(C(C)(C)C)C2)C(F)(F)F (configuration not stated) | 0.105 | ·
CCN(Cc1nc(-c2ccc(C)cc2)no1)C(=O)NC(C)(C)C | 0.195 | 0.35
N#CSC(C#N)Cc1ccccc1 (configuration not stated) | -0.295 | -6.45*
O=C1C=CC(=O)N1c1ccccc1Br | -0.595 | -3.3*
CC(=O)Nc1nonc1N1CCCC1=O | 0.08 | 0
Cc1c(Cl)sn(-c2ccc(Cl)cc2)c1=O | 0.23 | -5.75*
Cc1cc(NS(=O)(=O)c2ccc(N=Cc3ccccc3O)cc2)no1 | 2.15 | -0.5
O=C(c1ccc2c(c1)OCO2)c1cc2ccc(O)cc2oc1=O | -3.87 | -0.3
COc1nnc(-c2ccc(Cl)cc2)c2ccccc12 | 0.185 | ·
O=C(Nc1ccccc1)C1CCN(C(=O)Nc2ccccc2)CC1 | · | -0.1
O=C1C=C2C(=CCOC2O)O1 (configuration not stated) | -0.01 | -5.25*
CC(C)(C)C1=CC(C(C#N)C#N)c2ccccc2O1 (configuration not stated) | -0.445 | -2.1*
COc1cc(-c2nnc(SCC(=O)NC(=O)c3ccc(C(C)(C)C)cc3)o2)cc(OC)c1OC | · | 0.35
COc1cc(C(c2nnnn2C2CCCCC2)N2CCc3ccccc3C2)ccc1O (configuration not stated) | · | 0.45
Nc1nc(SC#CC(F)(F)F)ns1 | · | -4.95*
CC(C)(C)c1ccc(C(=O)Nc2sccc2C(N)=O)cc1 | 4.25 | -1.25
N#CC1=C(N)C(C#N)(C#N)C(c2ccco2)C2CN(Cc3ccccc3)CC=C12 (configuration not stated) | · | -0.15
N/C(=N\OC(=O)c1ccc(Br)o1)c1ccncc1 | 0.17 | -2.4*
O=C1CCCC2=C1C(c1ccncc1)Nc1ccccc1N2 (configuration not stated) | -1.67 | 1.1
Cn1ncc(Br)c1C(=O)NN | 0.185 | 0.2
CCn1cc(C(=O)O)c(=O)c2cc(F)c(N3CCN(C(=S)NC(=O)c4c(-c5ccccc5)noc4C)CC3)cc21 | 9.65 | -0.7
Cc1cc(C)c(S(N)(=O)=O)cc1S(N)(=O)=O | 0.13 | 0.5
c1ccc(-c2noc(-c3ccccc3)n2)cc1 | 0.24 | 1.3
Cc1cccc(C)c1NC(=O)COC(=O)Cn1nnc(-c2ccccc2)n1 | · | 1.55
